Assay outcomes as filed in PubChem BioAssay.
Vaccinia Venus – vaccinia inhibition (Venus reporter); AID 720580; Vaccinia virus Venus reporter expression, fluorescence; Potency, µM (highest dose often 36.5 µM), inactives show top-dose activity change, negative = inhibition, most hits filed as inhibitors; hit rate 0.46% among 330,000; calls by dose curve; tested in A549 cells; note: nearly all actives have a fitted effect of over 30% in size
AmpC inh detg – blocks E. coli AmpC beta-lactamase in detergent assay | P00811 | AmpC hydrolysis of nitrocefin, absorbance 480 nm, 0.01% Triton | Potency, µM (titrated, usually from 114 µM), without a hit: at the top dose activity change, negative = inhibition, usual class: inhibitors | hit rate 0.041% among 370,000 | AID 485294;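 note: 0% = no-compound wells and -100% = no-enzyme wells; nearly all actives have a fitted effect of over 25% in size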
Target sequence (P00811 whole entry, looked up): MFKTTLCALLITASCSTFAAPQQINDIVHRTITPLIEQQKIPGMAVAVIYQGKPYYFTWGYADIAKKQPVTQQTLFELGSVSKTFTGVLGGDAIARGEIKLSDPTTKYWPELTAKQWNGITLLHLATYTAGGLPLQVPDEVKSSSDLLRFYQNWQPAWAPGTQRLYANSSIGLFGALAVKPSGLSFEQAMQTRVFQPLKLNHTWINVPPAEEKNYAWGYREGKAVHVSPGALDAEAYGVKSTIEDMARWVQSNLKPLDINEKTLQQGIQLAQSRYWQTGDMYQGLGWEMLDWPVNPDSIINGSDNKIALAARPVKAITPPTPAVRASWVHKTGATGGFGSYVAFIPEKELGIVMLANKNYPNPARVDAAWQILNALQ
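AmpC (5.3 nM in the dispensed reagent) in 20 mM phosphate pH 7.0 with 0.01% (detergent screen) or 0.0001% Triton X-100 was preincubated with compounds for 15 min at room temperature. Nitrocefin was then added from an 800 uM solution, and hydrolysis was followed at 480 nm.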
AmpC inh no detg – blocks E. coli AmpC beta-lactamase in detergent-free assay; P00811; AmpC nitrocefin hydrolysis, absorbance 480 nm, 0.0001% Triton; Potency, µM (highest dose often 57.1 µM), for the others: at the top dose activity change, negative = inhibition, most hits filed as inhibitors; hit rate 0.52% among 330,000; AID 485341;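 note: plate controls were no compound for no effect and no enzyme for full effect; nearly all actives have a fitted effect of over 20% in size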
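20 mM phosphate pH 7.0 + 0.01% (detergent screen) or 0.0001% Triton X-100; 5.3 nM AmpC reagent; cpd preinc 15 min RT; nitrocefin (800 uM stock) to start; A480 q20 s × 4 min; Activity was normalised to no-enzyme and no-compound control wells.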
VACV mCherry inh – vaccinia inhibition (mCherry reporter). Vaccinia virus mCherry reporter infection, fluorescence. hit rate 0.63% among 310,000. AID 720579. Potency, µM (titrated, usually from 36.5 µM), without a hit: at the top dose activity change, negative = inhibition, most hits filed as inhibitors; calls by dose curve; tested in A549 cells; note: nearly all actives have a fitted effect of over 35% in size
* = called active by the depositor; i = inactive; ? = inconclusive; · = not tested or not shown. A selection: hits, their analogues and other compounds. The true share with any hit is near 1.1%. Unless noted, calls come from the whole dose curve; as a rule, active = well fitted curve in the direction sought with a large enough effect; inconclusive = small, poorly fitted or top-dose-only effect, or another doubt; inactive = no such curve, though single readings can be large; an effect the other way counts as inactive or inconclusive. Unless noted, % is set by controls: 0 for no effect and ±100 for the full control effect; potency is the fitted concentration of half-maximal effect.

SMILES	Vaccinia Venus	AmpC inh detg	AmpC inh no detg	VACV mCherry inh
CC(C)CC1OC(C(C)C)Cc2[nH]c(=S)[nH]c(=O)c21 (stereo not drawn)	0.013µM*	·	·	·
Cc1ccc(C(=O)Nc2ncc(C)s2)o1	·	-2%	-4%	·
COc1ccc(S(=O)(=O)N2CCC(C)CC2)cc1OC	·	?	-9%	·
COc1ccc(CC(N)c2csc(Nc3nccc(C(F)(F)F)n3)n2)cc1 (stereo not drawn)	-10%	·	·	23%
COc1cc(=O)n2c(c1C(=O)NC(C)c1ccco1)CCN(Cc1cc3ccccc3o1)CC2 (stereo not drawn)	12%	·	·	-8%
COc1ccccc1-n1c(=O)oc2ccc(Cl)cc2c1=O	13µM*	-2%	-14%	·
O=C(CCc1ccccc1)c1c(O)cc(O)cc1O	-12%	4%	18µM*	-8%
COCC(=O)Nc1cc(C(=O)N2CC3CC4CC(C3)CC2C4)c2c(c1)nc(-c1ccncc1)n2C	-2%	·	·	-5%
CCOC(=O)c1cc(NC(=O)c2ccccc2)c(=O)n2c1oc1ccccc12	7.9µM*	5%	-18%	10µM*
Cc1ccc(OCCSc2nc3ccc(NC(=O)c4ccc5c(c4)OCO5)cc3s2)cc1	11µM*	22%	·	?
COc1ccc(S(=O)(=O)/N=C2\C=C(Nc3ccc(O)cc3)C(=O)c3ccccc32)cc1	3.5µM*	?	-35%	5µM*
CCc1ccc(Nc2ncnc3nc[nH]c23)cc1	0%	6%	-30%	-9%
COc1ccc(NCc2ccc3c(c2)OCO3)cc1Cl	-1%	1%	-61%	11µM*
CCCCCSc1cc(OC)c(CCN)cc1OC	-18%	?	57%	·
Cc1nc2c(-c3ccc(Cl)cc3)c(C)[nH]n2c(=O)c1Cc1ccccc1	?	5%	-35%	6.3µM*
COc1ccccc1-c1ccc(C(=O)N2CCC(N3CCc4ccccc4C3)CC2)c(N(C)CC2COCCO2)n1 (stereo not drawn)	12%	·	·	-1%
Cc1ccc(NN=C2c3ccccc3-c3ccccc32)cc1	-19%	?	11µM*	-1%
COc1ccc(/C=N/NC(=O)COc2ccccc2-c2ccccc2)cc1	3.5µM*	3%	?	?
c1ccc(CN2CCN(c3ncnc4c3[nH]c3ccccc34)CC2)cc1	?	-3%	-19%	7.1µM*
CCO[C@H]1[C@H](NC(=O)c2cccnc2)c2ccccc2C12CCN(C(=O)c1cc(C)n(C)n1)CC2	-7%	·	·	-14%
Cc1cnc(-n2ncc(C(=O)NCc3cccnc3)c2C)nc1-c1ccc(F)cc1	-29%	·	·	?
Cc1ncc2c(c1CNS(=O)(=O)N(C)C)CCN(C(=O)c1c(F)cccc1F)C2	13%	·	·	-4%
NS(=O)(=O)c1ccc(Nc2nc(-c3ccc(F)cc3)cs2)cc1	-17%	5%	-39%	?
CC/C(CC(c1ccccc1)c1c(O)c2ccccc2oc1=O)=N\NC(N)=S (stereo not drawn)	?	?	-23%	14µM*
C[C@@H](C[C@@H](O)[C@H](O)C(C)(C)O)[C@@H]1CC[C@]2(C)C3=CC[C@H]4C(C)(C)C(=O)CC[C@]4(C)[C@H]3CC[C@@]12C	11µM*	-19%	-5%	?
SMILES	Vaccinia Venus	AmpC inh detg	AmpC inh no detg	VACV mCherry inh
O=C(CSc1n[nH]c(-c2ccc(Cl)cc2Cl)n1)Nc1ccccn1	-13%	?	-19%	-27%
N#Cc1sc2nc(C3CC3)cc(-c3ccc(Cl)cc3)c2c1N	14µM*	?	-22%	4.5µM*
CN(Cc1ccc2c(c1)CN(C(=O)c1cccc(N(C)C)c1)CCO2)Cc1cc(C2CC2)n[nH]1	3%	·	·	5%
COc1ccc(-c2cn[nH]c2-c2ccc(OCc3ccccc3)cc2O)cc1OC	?	16%	-49%	11µM*
C[C@H](CO)N1C[C@H](C)[C@@H](CN(C)S(=O)(=O)c2ccccc2)Oc2ccc(NC(=O)Nc3ccccc3)cc2C1=O	10µM*	·	93%	?
O=c1[nH]cnc2c1sc1nc(-c3ccccc3)c3c(c12)CCCC3	-7%	-2%	-13%	i
NC(Cc1ccc(F)cc1)c1csc(Nc2ncccn2)n1 (stereo not drawn)	7.9µM*	·	·	7.1µM*
COc1ccc(S(=O)(=O)N2CCCC2C(=O)NCc2ccccc2Cl)cc1 (stereo not drawn)	-6%	-1%	5%	-6%
